Shown are actives, neighbours in structure and some others; about 0.86% of the full set was active somewhere.
AmpC inh no detg: qHTS Inhibitors of AmpC Beta-Lactamase (assay without detergent); actives 0.52% (n = 330,000); AmpC nitrocefin hydrolysis, absorbance 480 nm, 0.0001% Triton; Potency, µM (doses to about 57.1 µM), usual class: inhibitors; P00811; note: nearly all actives have a fitted effect of over 20% in size
Target sequence (P00811 whole entry, looked up): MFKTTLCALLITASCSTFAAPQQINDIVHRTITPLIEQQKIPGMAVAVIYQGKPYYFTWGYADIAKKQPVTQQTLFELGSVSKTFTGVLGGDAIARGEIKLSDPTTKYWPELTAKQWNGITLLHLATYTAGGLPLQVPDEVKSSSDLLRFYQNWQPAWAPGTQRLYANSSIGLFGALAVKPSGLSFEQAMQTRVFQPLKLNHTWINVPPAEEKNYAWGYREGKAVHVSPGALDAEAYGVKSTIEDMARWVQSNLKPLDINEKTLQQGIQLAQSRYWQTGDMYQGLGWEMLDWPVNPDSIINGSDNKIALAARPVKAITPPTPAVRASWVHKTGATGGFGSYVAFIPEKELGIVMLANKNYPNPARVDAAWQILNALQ
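AmpC (5.3 nM in the dispensed reagent) in 20 mM phosphate pH 7.0 with 0.01% (detergent screen) or 0.0001% Triton X-100 was preincubated with compounds for 15 min at room temperature. Nitrocefin was then added from an 800 uM solution, and hydrolysis was followed at 480 nm.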
AmpC detergent: qHTS Inhibitors of AmpC Beta-Lactamase (assay with detergent). P00811. AmpC hydrolysis of nitrocefin, absorbance 480 nm, 0.01% Triton. Potency, µM (doses to about 114 µM), most hits filed as inhibitors. actives 0.041% (n = 370,000); note: nearly all actives have a fitted effect of over 25% in size
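AmpC (5.3 nM in the dispensed reagent) in 20 mM phosphate pH 7.0 with 0.01% (detergent screen) or 0.0001% Triton X-100 was preincubated with compounds for 15 min at room temperature. Nitrocefin was then added from an 800 uM solution, and hydrolysis was followed at 480 nm.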
AMA1 RON2 block: qHTS for Inhibitors of AMA1-RON; Towards Development of Antimalarial Drug Lead: Primary Screen; Plasmodium falciparum AMA1 (3D7) - RON2 peptide interaction; Potency, µM (series often up to 58.2 µM), hits mostly inhibitors; actives 0.2% (n = 360,000); AID 720542, 2013; AlphaScreen AMA1-biotinylated RON2 peptide binding; note: nearly all actives have a fitted effect of over 45% in size
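AMA1 (3D7) with his tag at 25 nM final met compounds first, then biotinylated RON2 peptide at 25 nM; detection used donor plus acceptor beads, 10 µg/mL apiece, read by AlphaScreen after 30 min at room temperature.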
NS1 function inh: qHTS Assay for Inhibitors of Influenza NS1 Protein Function. Potency, µM (titrated, usually from 46.1 µM). actives 0.4% (n = 270,000). AID 2326, 2010; calls by dose curve; note: actives are rising curves; nearly all actives have a fitted effect of over 50% in size
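Recovery from NS1-induced slow growth read by OD600 in budding yeast switched to galactose assay medium (pH 6.0, -URA) at 1:100 dilution. Compound 23 nl per well; the matching strain lacking NS1 serves as control.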
Each line names hits and unclear results; the compound was inactive in the other large screens. Unless noted, calls come from the whole dose curve; as a rule, active = well fitted curve in the direction sought with a large enough effect; inconclusive = small, poorly fitted or top-dose-only effect, or another doubt; inactive = no such curve, though single readings can be large; an effect the other way counts as inactive or inconclusive.

N#CC1(C#N)CC(C=O)=C(N)C1(C#N)CC(=O)C12CC3CC(CC(C3)C1)C2 (stereo not given)	AmpC inh no detg 16µM
O=S(=O)(NCc1cn2ccsc2n1)c1ccc(Oc2ccccc2)cc1	AmpC inh no detg 3.98µM
CCOc1cc(C=C(C#N)C#N)ccc1Oc1ccc([N+](=O)[O-])cn1	none
O=S(=O)(O)c1cc(O)c2c(O)c(N=Nc3cc(Cl)ccc3O)c(S(=O)(=O)O)cc2c1	none
COc1nc(NCCC2=CCCCC2)nc(OC)n1	AmpC detergent inconclusive, AMA1 RON2 block inconclusive
Oc1ccc2ccccc2c1N=Nc1ccc(F)cc1	AMA1 RON2 block 1.41µM, NS1 function inh inconclusive
COC1=C(Nc2ccc(C)cc2)C(=O)c2ccccc2C1=O	AMA1 RON2 block 10µM
CCN(CCCNc1cc2c(c(N)c1S(=O)(=O)O)C(=O)c1ccccc1C2=O)c1ccccc1	AMA1 RON2 block 14µM (no result: AmpC inh no detg, AmpC detergent, NS1 function inh)
O=C(NC(c1ccccc1)c1ccccc1)c1ccc(=O)[nH]n1	none
O=[N+]([O-])c1cccc(/C=N/N2CCN(Cc3ccccc3)CC2)c1	none (no result: NS1 function inh)
CC1CCN(C2=C(NS(=O)(=O)c3ccc(Br)cc3)C(=O)c3ccccc3C2=O)CC1	AMA1 RON2 block 12.6µM
CCc1ccc(NC(=O)N2CCN(Cc3cc(=O)n4nc(-c5ccccc5OC)sc4n3)CC2)cc1	none (no result: AmpC inh no detg, AMA1 RON2 block, NS1 function inh)
O=C(Oc1ccccc1)c1cc(O)c(O)c(O)c1	AMA1 RON2 block 39.8µM (no result: AmpC inh no detg, AmpC detergent, NS1 function inh)
CN(C)c1ccc(C(CNC(=O)c2ccc(C#N)cc2)c2c[nH]c3ccccc23)cc1 (stereo not given)	AMA1 RON2 block 14.1µM
Cc1ccc(-c2cc3ncc(C(=O)c4cc([N+](=O)[O-])ccc4O)cn3n2)cc1	none (no result: AmpC inh no detg, AMA1 RON2 block, NS1 function inh)
O=C(N/N=C/c1cccc([N+](=O)[O-])c1)c1cc(-c2ccccc2)nc2ccccc12	none
COc1cccc(N=Nc2ccc3ccccc3c2O)c1	AmpC detergent inconclusive, AMA1 RON2 block 2.82µM
O=C(CCNS(=O)(=O)c1ccc(Cl)cc1)N1CCC2(O)CCCCC2C1 (stereo not given)	AmpC detergent 40µM, NS1 function inh inconclusive
C/C(=N\NC(=O)c1cccnc1)c1ccc(C)c([N+](=O)[O-])c1	none (no result: NS1 function inh)
COc1ccc(C(=O)/C=C/c2ccc(N(C)C)cc2)c(OC)c1	none
Cc1nnc(Sc2cc(NCCO)c([N+](=O)[O-])c3nonc23)s1	AmpC detergent inconclusive (no result: NS1 function inh)
Cn1cccc1-c1nc2ccc(NC(=O)c3ccccc3)cc2[nH]1	none
Cc1ccc(N2C(=O)C3C(C2=O)N2C(c4cccs4)C4C(=O)N(c5ccc(C)cc5)C(=O)C4N2C3c2cccs2)cc1 (stereo not given)	NS1 function inh 2.51µM
CC(CN1CCCCC1)NC(=O)c1cccs1 (stereo not given)	none
Oc1[nH]c2ccccc2c1N=Nc1ccc(F)cc1	none
COc1ccc(C)cc1NC(=O)NNC(=O)c1cc2ccccc2cc1O	AmpC inh no detg 6.31µM
CCOc1ccc(S(=O)(=O)NCCC(=O)NCC(c2ccc(OC)cc2)N2CCCCC2)cc1 (stereo not given)	AmpC detergent inconclusive (no result: NS1 function inh)
COC1=C(Nc2ccccc2)C(=O)c2ccccc2C1=O	AMA1 RON2 block 10µM
COc1cc(C(=O)NNC(=O)NC2CCCCC2)cc(OC)c1OC	AmpC inh no detg 0.25µM
Cc1ccc(C)c(NC(=O)CN(C)C(=O)c2ccc3[nH]c4c(c3c2)CC(C)CC4)c1 (stereo not given)	none (no result: NS1 function inh)
Cc1ccc(S(=O)(=O)Nc2ccccc2C(=O)c2ccc(C)c(C)c2)cc1	none (no result: AmpC inh no detg, AmpC detergent, AMA1 RON2 block)
O=C(COc1ccc(F)cc1)Nc1nccs1	none
COc1ccc(-c2nc3ccccc3o2)cc1NC(=O)c1ccc(N2CCC(C)CC2)c([N+](=O)[O-])c1	none (no result: AmpC inh no detg, AMA1 RON2 block, NS1 function inh)
COC(=O)c1ccc(CN(c2ccc(C(=O)O)c(O)c2)S(=O)(=O)c2ccc(Cl)c([N+](=O)[O-])c2)cc1	AmpC inh no detg 7.94µM
O=C(Cc1cc(=O)[nH][nH]1)N/N=C/c1ccccc1Cl	AmpC inh no detg inconclusive, NS1 function inh inconclusive
CCN(CC(=O)NCc1ccccc1Cl)CC(=O)Nc1c(F)cccc1F	none
O=C1c2ccccc2C(=O)N1OS(=O)(=O)c1ccccc1	AmpC detergent 45µM (no result: AMA1 RON2 block)
CC1CCc2[nH]c3ccc(C(=O)N(C)CC(=O)Nc4ccccc4Br)cc3c2C1 (stereo not given)	AmpC inh no detg 28.2µM, AMA1 RON2 block inconclusive (no result: NS1 function inh)
COc1cc(NC(=O)c2cc3ccccc3cc2O)c(OC)cc1Cl	AmpC inh no detg 3.55µM

Bioassay records: PubChem BioAssay, National Center for Advancing Translational Sciences (NCATS)
